Laboratory results reported in PubChem BioAssay (Tox21).
Records with an inconclusive call do not appear. Where a call stands in place of a potency, no number is given. Active and inactive are the calls of the source. Calls come from the whole dose curve.

Each compound was assayed against Acetylcholinesterase (Homo sapiens) (UniProt P22303) (assay: Acetylcholinesterase (AChE) small molecule antagonists: colormetric cell-based qHTS assay (AID 1347395; note: nearly all actives have a fitted effect of over 30% in size)). Details: SH-SY5Y cells AChE activity, colorimetric (Ellman); series mostly up to 115 µM.
How it was run: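 Neuroblastoma line SH-SY5Y supplied the enzyme; cells were preincubated with compound for 30 min at 37 C and 5% CO2. Acetylthiocholine with DTNB was then added for 90 min at 37 C, and thiocholine was measured by colour.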
Potency is the fitted concentration of half-maximal effect.

Chain of Acetylcholinesterase (Homo sapiens) (P22303 whole entry, looked up): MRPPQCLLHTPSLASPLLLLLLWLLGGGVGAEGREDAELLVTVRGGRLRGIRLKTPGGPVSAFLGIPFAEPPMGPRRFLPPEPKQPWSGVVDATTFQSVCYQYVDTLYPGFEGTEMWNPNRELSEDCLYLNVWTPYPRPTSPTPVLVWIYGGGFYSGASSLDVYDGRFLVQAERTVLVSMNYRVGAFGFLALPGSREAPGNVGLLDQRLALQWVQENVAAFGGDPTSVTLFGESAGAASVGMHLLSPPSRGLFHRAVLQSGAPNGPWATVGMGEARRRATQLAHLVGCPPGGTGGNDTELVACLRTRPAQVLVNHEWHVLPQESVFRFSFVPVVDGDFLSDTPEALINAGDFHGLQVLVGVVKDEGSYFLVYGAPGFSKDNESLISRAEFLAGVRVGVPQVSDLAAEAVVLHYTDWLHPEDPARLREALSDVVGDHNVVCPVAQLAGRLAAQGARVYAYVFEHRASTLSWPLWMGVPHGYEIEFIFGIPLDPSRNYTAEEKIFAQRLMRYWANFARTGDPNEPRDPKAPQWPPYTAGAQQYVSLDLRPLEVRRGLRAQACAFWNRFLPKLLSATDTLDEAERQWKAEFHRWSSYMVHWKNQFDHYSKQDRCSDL

SMILES | Potency | activity, negative = inhibition
CCO[C@@H]1O[C@H](C(COCc2ccccc2)OCc2ccccc2)[C@H](OCc2ccccc2)[C@H]1O (stereo not given in full) | inactive | 
COc1ccc2nc(SCc3ncc(C)c(OC)c3C)[nH]c2c1 | inactive | 
CCC[C@@H]1C[C@@H](C(=O)N[C@@H]([C@H]2O[C@H](SC)[C@H](O)[C@@H](O)[C@H]2O)[C@@H](C)O)N(C)C1 | inactive | 
COc1ccc(C(=O)Nc2ccccc2)cc1[N+](=O)[O-] | 35.9 µM (active) | 
C[Si](C)(C)C | inactive | 
Cc1nc(N)nc(N)c1-c1ccc(Cl)c(Cl)c1 | inactive | 
CCN(CC)c1ccc2c(c1)Oc1cc(N(CC)CC)ccc1C21OC(=O)c2ccccc21 | inactive | 
CC(=O)NC(Cc1ccccc1)C(=O)O (stereo not given) | inactive | 
OCC(F)(F)F | inactive | 
CN(CCOc1ccc(NS(C)(=O)=O)cc1)CCc1ccc(NS(C)(=O)=O)cc1 | 17.4 µM (active) | 
CN1CCN(Cc2cc(-c3ccc4[nH]c(=O)oc4c3)co2)[C@@H](c2ccc(F)cc2)C1 | inactive | 
O=C(O)CCN(C1(C(=O)NO)CCCC1)S(=O)(=O)c1ccc(Oc2ccc(F)cc2)cc1 | inactive | 
CN(C)CCCSc1ccccc1NC(=O)/C=C/c1ccccc1 | inactive | 
CN1CCCC(CC2c3ccccc3Sc3ccccc32)C1 (stereo not given) | inactive | 
CC(C)(CCl)c1ccccc1 | inactive | 
COc1c(N2C[C@@H]3CCCN[C@@H]3C2)c(F)cc2c(=O)c(C(=O)O)cn(C3CC3)c12 | inactive | 
COc1cc(OC)nc(NC(=O)NS(=O)(=O)Nc2ccccc2C(=O)N(C)C)n1 | inactive | 
CCCCC(CC)COCCO (stereo not given) | inactive | 
CCCC(=O)OCc1ccccc1 | inactive | 
CC(C)C1CCC(O)CC1 (stereo not given) | inactive | 

SMILES | Potency | activity, negative = inhibition
N[C@@H](CSCCCO)C(=O)O |  | -1.97% [at 23.6 µM] (inactive)
Oc1ccc(C2(c3ccc(O)cc3)CC3CC2C2CCCC32)cc1 (stereo not given) | inactive | 
CN(C)CCOC(c1ccc(Cl)cc1)c1ccccn1 (stereo not given) | inactive | 
FC1(F)C(F)(F)C(F)(F)C2(F)C(F)(C1(F)F)C(F)(F)C(F)(F)C1(F)C(F)(F)C(F)(F)C(F)(F)C(F)(F)C12F (stereo not given) | inactive | 
CCCCCC=CCC=CCCCCCCCC(=O)OCC | inactive | 
Cc1ccc(O)c(N)c1 | inactive | 
CCN1CCC[C@H]1CNC(=O)c1c(OC)ccc(Br)c1OC | inactive | 
OCCN1CCN(CC/C=C2/c3ccccc3Sc3ccc(C(F)(F)F)cc32)CC1 | inactive | 
C[n+]1cc2c3c(ccc2c2ccc4cc5c(cc4c21)OCO5)OCO3 | 10.7 µM (active) | 
CCCCCCOC(=O)C(C)CC (stereo not given) | inactive | 
O=[N+]([O-])c1cccc(I)c1 | inactive | 
Cc1ccc(NC(=O)c2ccc(CN3CCN(C)CC3)cc2)cc1Nc1nccc(-c2cccnc2)n1 | inactive | 
O=S(=O)(O)c1ccc(N=Nc2c(O)ccc3ccccc23)cc1 | inactive | 
CN(C)CCN1C(=O)c2ccccc2N(C)c2ccccc21 | inactive | 
CSc1ccc2c(c1)C(N1CCN(C)CC1)Cc1ccccc1S2 (stereo not given) | inactive | 
O=C(O)/C=C(\CC(=O)O)C(=O)O | inactive | 
COc1c(N2CCNC(C)C2)c(F)cc2c(=O)c(C(=O)O)cn(C3CC3)c12 (stereo not given) | inactive | 
C[C@H](CCC(=O)O)[C@H]1CC[C@H]2[C@@H]3[C@H](O)C[C@@H]4C[C@H](O)CC[C@]4(C)[C@H]3C[C@H](O)[C@]12C | inactive | 
O=C(O)c1cccc(C(F)(F)F)c1 | inactive | 
O=[N+]([O-])c1ccc(Cl)cc1Cl | inactive | 

What follows are compounds tested against Acetylcholinesterase (Homo sapiens) (UniProt P22303) (assay: Acetylcholinesterase (AChE) small molecule antagonists: enzyme-based qHTS assay (AID 1347397; note: nearly all actives have a fitted effect of over 55% in size)). Details: Potency: AChE enzyme activity inhibition; outcome: AChE enzyme activity inhibition; series mostly up to 115 µM.
How it was run: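 Recombinant human AChE (50 mU/mL) preincubated with compound 30 min at room temperature; acetylthiocholine plus DTNB then added, and thiocholine formation read colorimetrically after 10 min at room temperature. DMSO served as vehicle control.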

SMILES | Potency | activity change, negative = inhibition
CCO[C@@H]1O[C@H](C(COCc2ccccc2)OCc2ccccc2)[C@H](OCc2ccccc2)[C@H]1O (stereo not given in full) | inactive | 
COc1ccc2nc(SCc3ncc(C)c(OC)c3C)[nH]c2c1 | inactive | 
CCC[C@@H]1C[C@@H](C(=O)N[C@@H]([C@H]2O[C@H](SC)[C@H](O)[C@@H](O)[C@H]2O)[C@@H](C)O)N(C)C1 | inactive | 
COc1ccc(C(=O)Nc2ccccc2)cc1[N+](=O)[O-] | inactive | 
C[Si](C)(C)C | inactive | 
Cc1nc(N)nc(N)c1-c1ccc(Cl)c(Cl)c1 | inactive | 
CCN(CC)c1ccc2c(c1)Oc1cc(N(CC)CC)ccc1C21OC(=O)c2ccccc21 | inactive | 
CC(=O)NC(Cc1ccccc1)C(=O)O (stereo not given) | inactive | 
OCC(F)(F)F | inactive | 
CN(CCOc1ccc(NS(C)(=O)=O)cc1)CCc1ccc(NS(C)(=O)=O)cc1 | inactive | 
CN1CCN(Cc2cc(-c3ccc4[nH]c(=O)oc4c3)co2)[C@@H](c2ccc(F)cc2)C1 | inactive | 
O=C(O)CCN(C1(C(=O)NO)CCCC1)S(=O)(=O)c1ccc(Oc2ccc(F)cc2)cc1 | inactive | 
CN(C)CCCSc1ccccc1NC(=O)/C=C/c1ccccc1 | inactive | 
CN1CCCC(CC2c3ccccc3Sc3ccccc32)C1 (stereo not given) | inactive | 
CC(C)(CCl)c1ccccc1 | inactive | 
COc1c(N2C[C@@H]3CCCN[C@@H]3C2)c(F)cc2c(=O)c(C(=O)O)cn(C3CC3)c12 | inactive | 
COc1cc(OC)nc(NC(=O)NS(=O)(=O)Nc2ccccc2C(=O)N(C)C)n1 | inactive | 
CCCCC(CC)COCCO (stereo not given) | inactive | 
CCCC(=O)OCc1ccccc1 | inactive | 
CC(C)C1CCC(O)CC1 (stereo not given) | inactive | 

SMILES | Potency | activity change, negative = inhibition
N[C@@H](CSCCCO)C(=O)O |  | 1.52% [at 23.6 µM] (inactive)
Oc1ccc(C2(c3ccc(O)cc3)CC3CC2C2CCCC32)cc1 (stereo not given) | 76.5 µM (active) | 
CN(C)CCOC(c1ccc(Cl)cc1)c1ccccn1 (stereo not given) | inactive | 
FC1(F)C(F)(F)C(F)(F)C2(F)C(F)(C1(F)F)C(F)(F)C(F)(F)C1(F)C(F)(F)C(F)(F)C(F)(F)C(F)(F)C12F (stereo not given) | inactive | 
CCCCCC=CCC=CCCCCCCCC(=O)OCC | inactive | 
Cc1ccc(O)c(N)c1 | inactive | 
CCN1CCC[C@H]1CNC(=O)c1c(OC)ccc(Br)c1OC | inactive | 
OCCN1CCN(CC/C=C2/c3ccccc3Sc3ccc(C(F)(F)F)cc32)CC1 | inactive | 
C[n+]1cc2c3c(ccc2c2ccc4cc5c(cc4c21)OCO5)OCO3 | 16.9 µM (active) | 
CCCCCCOC(=O)C(C)CC (stereo not given) | inactive | 
O=[N+]([O-])c1cccc(I)c1 | inactive | 
Cc1ccc(NC(=O)c2ccc(CN3CCN(C)CC3)cc2)cc1Nc1nccc(-c2cccnc2)n1 | inactive | 
O=S(=O)(O)c1ccc(N=Nc2c(O)ccc3ccccc23)cc1 | inactive | 
CN(C)CCN1C(=O)c2ccccc2N(C)c2ccccc21 | inactive | 
CSc1ccc2c(c1)C(N1CCN(C)CC1)Cc1ccccc1S2 (stereo not given) | inactive | 
O=C(O)/C=C(\CC(=O)O)C(=O)O | inactive | 
COc1c(N2CCNC(C)C2)c(F)cc2c(=O)c(C(=O)O)cn(C3CC3)c12 (stereo not given) | inactive | 
C[C@H](CCC(=O)O)[C@H]1CC[C@H]2[C@@H]3[C@H](O)C[C@@H]4C[C@H](O)CC[C@]4(C)[C@H]3C[C@H](O)[C@]12C | inactive | 
O=C(O)c1cccc(C(F)(F)F)c1 | inactive | 
O=[N+]([O-])c1ccc(Cl)cc1Cl | inactive | 
